# Reference: PubChem BioAssay AID492972 (The Scripps Research Institute Molecular Screening Center, 2010)
# Screen size: about 340,000 compounds; about 930 (0.27%) were called active. This is one part of a sample in which actives are shown more often than they occur. Values without a mark were called inactive.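 Rule for the calls: active = inhibition above the screen-wide average of all tested compounds plus 3 SD (cut at about 25% in these data); inactive = the rest.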
# Target: Platelet-activating factor acetylhydrolase IB subunit alpha1 (Homo sapiens) (UniProt Q15102)
# Experiment: inhibition of PAF acetylhydrolase 1B subunit 3 – biochemical, fluorescence polarization, human, primary screen (AID 492972);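 note: 0% = enzyme with DMSO only and 100% = wells lacking PAFAH1B3 protein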
# Details: recombinant PAFAH1B3, FP-rhodamine probe, at 3.39 µM, stronger effect = higher value
# Platelet-activating factor acetylhydrolase IB subunit alpha1 (Homo sapiens), sequence (Q15102 whole entry, looked up): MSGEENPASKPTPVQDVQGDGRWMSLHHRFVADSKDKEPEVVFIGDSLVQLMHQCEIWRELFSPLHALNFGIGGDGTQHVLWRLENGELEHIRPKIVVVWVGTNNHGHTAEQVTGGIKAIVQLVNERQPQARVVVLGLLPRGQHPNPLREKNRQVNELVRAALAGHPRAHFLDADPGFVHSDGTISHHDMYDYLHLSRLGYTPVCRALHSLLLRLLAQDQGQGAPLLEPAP
row,SMILES,inhibition
1,COc1ccc(NC(=O)C(Br)C(C)C)cc1 (configuration not stated),3.86%
2,COc1cccc(/C=C/C(=O)OCC(=O)N2CCN(c3ccccc3)CC2)c1,-3.05%
3,O=c1[nH]cccc1-c1nc2ccccc2n1Cc1ccc(Cl)cc1,6.48%
4,CC(C)C(=O)Nc1oc(-c2ccccc2)cc1C#N,1.75%
5,CN(C)[C@@H]1C(=O)C(C(N)=O)=C(O)[C@@]2(O)C(=O)C3=C(O)c4c(O)ccc(Cl)c4[C@@H](O)[C@H]3C[C@@H]12,11%
6,O=C(CN1C(=O)NC2(CCCCCC2)C1=O)Nc1ccc([N+](=O)[O-])cc1,7%
7,CC(Sc1nncs1)C(=O)NCc1ccc2c(c1)OCO2 (configuration not stated),4.2%
8,CCc1ccc(OCC(=O)NCC(c2ccc(Cl)cc2)N2CCCCC2)cc1 (configuration not stated),1.46%
9,O=C(O)/C=C/c1ccc(OCCCF)cc1,9.5%
10,CN(C)CCCCCN(C)Cc1cc2ccccc2o1,3.58%
11,Cc1ccc(CNS(=O)(=O)c2ccc3c(c2)N(C)CCO3)cc1,8.72%
12,COc1ccc([N+](=O)[O-])cc1NCC(=O)c1ccc(C)cc1,8.91%
13,O=C(NN=Cc1ccccc1O)NN=Cc1ccccc1O,7.65%
14,Cn1c(Cc2cccs2)nnc1SCC(=O)Nc1ccccc1,10.8%
15,COc1ccccc1-c1nnc2n1N=C(c1ccc(OC(F)F)c(OCC3CC3)c1)CS2,-0.82%
16,Cc1cc(C(=O)N/N=C/c2ccc(O)c([N+](=O)[O-])c2)c(C)n1-c1ccc(F)cc1,9.16%
17,COc1cccc2c1C(=O)c1c(O)c3c(c(O)c1C2=O)CC(O)(C(C)=NNC(=O)c1ccc(Cl)c(Cl)c1)CC3OC1CC(N)C(O)C(C)O1 (configuration not stated),44.5% (active)
18,Cc1cc(NC(=O)CCC(=O)N(CC(=O)NCC2CCCO2)c2ccccc2)no1 (configuration not stated),-3.62%
19,COc1ccc(C(=O)COC(=O)c2ccc([N+](=O)[O-])s2)cc1OC,33.9% (active)

row,SMILES,inhibition
1,c1coc(-c2nc3nc4ccccc4n3nc2-c2ccco2)c1,41.5% (active)
2,CC1CCCC(NC(=O)COC(=O)[C@@H]2CC(O)CN2S(=O)(=O)c2ccc3c(c2)OCCO3)C1C (some centres not stated),-2.21%
3,COc1ccc(S(=O)(=O)N2CCOCC2)cc1NC(=O)Cc1coc2cc(C)ccc12,9.79%
4,CCC(C)N1C(=S)SC(C)(C)C1N(O)C(=O)NC1CCCCC1 (configuration not stated),3.27%
5,CCOC(=O)c1c(C)[nH]c2c1-c1ccccc1C(=O)C2=O,58.3% (active)
6,O=C(Nc1ccc(CN2CCOCC2)cc1)c1cc(Cl)ccc1Cl,7.42%
7,O=C(Oc1cccc(N2C(=O)C3C4c5ccccc5C(c5ccccc54)C3C2=O)c1)c1ccco1 (configuration not stated),12.6%
8,Cc1ccc(C)c(S(=O)(=O)N2CCN(C(=O)Nc3ccccc3)CC2)c1,3.11%
9,CC(C)c1ccc(S(=O)(=O)N2CCN(C(=O)CN3C(=O)NC(C)(c4ccccc4)C3=O)CC2)cc1 (configuration not stated),5.24%
10,CCN(CC)S(=O)(=O)N1CCC(C(=O)NC(C)CCc2ccccc2)CC1 (configuration not stated),9.79%
11,COC(=O)C1=C(C)N(C)C(=O)NC1c1ccc([N+](=O)[O-])o1 (configuration not stated),0.98%
12,O=C(O)c1ccc(Cn2cnc3c(=S)nc[nH]c32)cc1,-3%
13,CN(C)C(=O)CCc1ccc2c3c([nH]c2c1)[C@]1(C)[C@@H](C(=O)N2CCOCC2)C[C@H](CC(=O)NCCc2ccccn2)C(=O)N1CC3,12.3%
14,CCNS(=O)(=O)c1ccc(CCC(=O)N2CCN(c3cc(Cl)ccc3C)CC2)cc1,8.42%
15,CNC(=S)N/N=C/c1cn(Cc2ccc(C)cc2)c2ccccc12,3.79%
16,CN1/C(=c2/s/c(=C3/C(=O)N(c4ccccc4)NC3=Nc3ccccc3)n(C)c2=O)C(C)(C)c2ccccc21,6.84%
17,COC(=O)Cc1ccc(N(Cc2ccccc2F)S(=O)(=O)c2ccc(Br)cc2)cc1,8.61%
18,CC(C)c1ccc(-c2nn[nH]n2)cc1,5.47%
19,COc1ccc(N2CCN(C(=O)C3CCN(C(=O)c4ccccc4Cl)CC3)CC2)cc1,-0.01%

row,SMILES,inhibition
1,O=C(COC(=O)c1cccnc1Cl)NC12CC3CC(CC(C3)C1)C2,16.2%
2,CC(=O)Nc1ccc(S(=O)(=O)N2CCC(C(=O)N[C@@H](Cc3ccccc3)C(=O)O)CC2)cc1,-0.21%
3,CC(NC(=O)COc1cccnc1[N+](=O)[O-])c1ccc(Cl)cc1Cl (configuration not stated),9.45%
4,N#Cc1ccc(S(=O)(=O)NCC(=O)OCC(=O)NCCc2ccccc2)cc1,-8.29%
5,CC(C)CC[n+]1ccn(C2=C([O-])c3ccccc3C(=O)/C2=N\S(=O)(=O)c2ccccc2)c1,34.1% (active)
6,COC(=O)C1=C(C)NC2=C(C(=O)c3ccccc32)C1c1ccc(-c2ccc(C(=O)O)cc2)o1 (configuration not stated),46.5% (active)
7,Clc1ccc(C=NC23CN4CN(CN(C4)C2)C3)cc1,0.87%
8,c1ccc(-c2c[nH]c(-c3ccccc3)c2)cc1,3.23%
9,CC(=O)Nc1ccc(NC(=O)C2CCCN(S(=O)(=O)c3ccc(Cl)cc3)C2)cc1 (configuration not stated),4.7%
10,Cc1ccc(-c2cc(C(=O)NCc3cn(C)nc3C)c3cc(Br)ccc3n2)cc1,-4.68%
11,COc1ccccc1NS(=O)(=O)N(C)C,-5.67%
12,CC(C)n1cnc2c(NCc3ccccc3)cc(OCC3CCN(C)CC3)cc21,49.8% (active)
13,CCCCN=C1C([N+](=O)[O-])=CC=C2C1=NC1(CCCCC1)N2O,7.2%
14,O=C1c2cccc(OCC(=O)N3N=C(c4cccs4)CC3c3ccc(F)cc3)c2CCN1Cc1ccccc1 (configuration not stated),3.19%
15,O=C(Cn1nc([N+](=O)[O-])nc1Br)NC1CCCCC1,11%
16,CCCS(=O)(=O)N1CCCC(C(=O)NCCN2CCCCC2C)C1 (configuration not stated),-3.97%
17,Cc1ccc(N=C2NC(=O)/C(=C/C=C/c3ccco3)S2)cc1C,-1.25%
18,CCN(CC)CCCC(C)n1c2nc(=O)[nH]c(=O)c-2nc2cc(Cl)ccc21 (configuration not stated),57.6% (active)
19,CCOc1cccc(/C=N/N2C(=O)CSC2=S)c1O,13.7%
